Laboratory results from PubChem BioAssay (NCATS).
Results filed as inconclusive are left out. Unmarked numbers belong to inactive results. Calls of active or inactive are those of the source. Calls follow the shape of the dose curve; as a rule, active = well fitted inhibition curve with a large enough effect; inconclusive = small, poorly fitted or top-dose-only effect; inactive = no such curve, though single readings can be large or run the other way. *1 amine or outer side, *2 acyl side, *3 side chain or, on linkers, in order; H or OH if unused. Where a SMILES comes first, the peptide text is derived from it. [ ]: non-standard residue; d: D form. The star is where a group is joined. X4 = CC(C)=CCc1cc(C(O)C(N[*:1])C(=O)[*:2])ccc1O; AFC = O=c1cc(C(F)(F)F)c2ccc(N*)cc2o1

Each compound was assayed on Zika virus NS2B-NS3 protease (unlinked complex) (assay: Primary screen GU Rhodamine qHTS for Zika virus inhibitors: Unlinked NS2B-NS3 protease assay (AID 1347159; also: nearly all actives have a fitted effect of over 60% in size)). Settings: Recombinant ZIKV NS2B-NS3 protease, Rhodamine110 substrate fluorescence; series mostly up to 107 µM; activity change, negative = inhibition: at the top concentration.
Outline: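 Compounds, tested up to 114 microM, were incubated for 15 minutes with 25 nM unlinked NS2B-NS3 protease at pH 8.0. Cleavage of 1.5 microM Rhodamine110 substrate was then followed by fluorescence for 15 minutes.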
% is scaled to controls: 0 for no effect and ±100 for the full control effect; potency is read from the fitted curve at half-maximal effect.

Compared with CC1CC(O)C2(OC1=O)OC1C(O)C3C4CCC5CC(OC6OC(CO)C(O)C(O)C6OC6OC(C)C(O)C(O)C6O)CCC5(C)C4CCC3(C)C1C2C (stereo not drawn), CC1OC(OC2C(OC3C(O[C@H]4CC[C@@]5(C)C(CC[C@]6(C)C5C(=O)C=C5C7CC(C)(C)CC(O)[C@]7(C)CC[C@]56C)C4(C)C)OC(C(=O)O)C(O)C3O)OCC(O)C2O)C(O)C(O)C1O (stereo partly drawn) is lower in “activity change, negative = inhibition” value: -5.51% [at 32.5 µM] for the first, -13.9% [at 32.5 µM] for the second.

First: CC(C)=CCc1cc(C(O)C2NC(=O)CNC(=O)C(Cc3c[nH]c4ccccc34)NC(=O)C3CCCN3C(=O)CNC(=O)C(C(C)C)NC(=O)CNC2=O)ccc1O (stereo not drawn) (cyclo(G[X4]GVGPW); configuration not given here)
Second: CC1(C=O)CC[C@]2(C(=O)O[C@@H]3O[C@H](CO)[C@@H](O)[C@H](O)[C@H]3O)CC[C@]3(C)C(=CCC4[C@@]5(C)C[C@H](O)[C@H](O[C@@H]6OC[C@@H](O)[C@H](O)[C@H]6O)[C@@](C)(CO)C5CC[C@]43C)C2C1 (stereo partly drawn)
The “activity change, negative = inhibition” value of the first is higher: 14.8% [at 32.5 µM] for the first, 11.8% [at 32.5 µM] for the second.

Compared with COC(=O)CCC(=O)OC[C@]1(C)CCC[C@@]2(C)C3CC[C@]4(C)C=CC3(CCC12)C4 (stereo partly drawn), CCC1=CC2CN(C1)Cc1c([nH]c3ccccc13)[C@@](C(=O)OC)(c1cc3c(cc1OC)N(C)[C@H]1[C@@](O)(C(=O)OC)[C@H](OC(C)=O)[C@]4(CC)C=CCN5CC[C@]31[C@@H]54)C2 (stereo partly drawn) is higher in “activity change, negative = inhibition” value: -11.1% [at 57.1 µM] for the first, 67.9% [at 57.1 µM] for the second.

With CC(C)CC(=O)OC1OC=C(CO[C@@H]2O[C@H](CO)[C@@H](O)[C@H](O)[C@H]2O)C2CC(O)C(O)(CO)C12 (stereo partly drawn) the “activity change, negative = inhibition” value was -14.4% [at 57.1 µM].

Compared with Cc1cc(NC(=O)Nc2ccc(F)c(F)c2)n(-c2ccccc2)n1, CCOC(=O)Nc1cc(-c2ccc(C)c(NS(C)(=O)=O)c2)nn2c(C)nnc12 is higher in “activity change, negative = inhibition” value: -11.5% for the first, 4.61% for the second.

Compared with CC(=O)N[C@@H](Cc1c[nH]c2ccccc12)C(=O)N[C@@H](CCC(=O)O)C(=O)N[C@@H](Cc1cnc[nH]1)C(=O)N[C@@H](CC(=O)O)C(=O)Nc1ccc2c(C(F)(F)F)cc(=O)oc2c1 (Ac-WEHD-{AFC}), Cc1cc(N(C)C)ccc1-c1nc2ccc(-c3nc4ccc(N5CCN(C)CC5)cc4[nH]3)cc2[nH]1 is higher in “activity change, negative = inhibition” value: 0% for the first, 19.2% for the second.

First: CC(=O)O[C@H]1CC[C@H](C)[C@@]2(C)[C@H](OC(C)=O)c3c(C)coc3C(=O)[C@H]12
Second: C=C1C(=O)O[C@H]2[C@H]1CC/C(C)=C/CC[C@@]1(C)O[C@@H]21
The “activity change, negative = inhibition” value of the first is higher: 18.7% for the first, 16% for the second.

Compared with Nc1ncnc2c([C@@H]3N[C@H](CO)[C@@H](O)[C@H]3O)c[nH]c12, O=C(O)/C=C/c1cc2c(cc1O[C@@H]1O[C@H](CO)[C@@H](O)[C@H](O)[C@H]1O)OCO2 is lower in “activity change, negative = inhibition” value: 118% for the first, 24.1% for the second.

Compared with CC(=O)C=C=C1C(C)(C)CC(O[C@@H]2O[C@H](CO)[C@@H](O)[C@H](O)[C@H]2O)CC1(C)O (stereo partly drawn), O=C1OCc2cc3cccc(O[C@@H]4O[C@H](CO)[C@@H](O)[C@H](O)[C@H]4O)c3c(O)c21 is lower in “activity change, negative = inhibition” value: 4.41% for the first, -17.3% for the second.

Compared with CC1(c2nc3c(C(N)=O)cccc3[nH]2)CCCN1 (stereo not drawn), Cc1ccc(-c2c(C(=O)CF)n(CCCO)c3ncnc(N)c23)cc1 is lower in “activity change, negative = inhibition” value: 47.9% for the first, 0.737% for the second.

For CCc1c(C)nc2c(-c3cnn(-c4cc(CO)ccn4)c3)c[nH]n2c1=O, the “activity change, negative = inhibition” value was 0%.

With Cc1cc(=O)oc2c(C=O)c(O)ccc12 the Potency was 79.4 µM (active).
CCCCc1ccc(C(=O)Nc2cc(-c3ccc(Cl)cc3)nn2-c2ccc(Cl)cc2)cc1 was tested, and the Potency was 39.8 µM (active).
With O=[N+]([O-])c1cccc2[nH]c(CNc3nc(N4CCOCC4)nc4c3ncn4-c3ccsc3)nc12 the Potency was 89.1 µM (active).
